From PubChem
The list is not random: actives were taken first. Their share in the collection is about 1.6%.
KCNQ2 pot: enhances the rat KCNQ2 potassium channel. O88943. CHO-K1 KCNQ2, FluxOR thallium flux fluorescence; active compounds read high. B-score at 10 µM. hit rate 0.54% among 310,000. AID 2239;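 active = fluorescence ratio B-score at least 3 SD of library B-scores, with initial fluorescence B-score within 3 of them, cut at about 5.3 in these data; same plate scores as AID 2156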;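 note: B-score of peak minus minimum over baseline fluorescence ratio after K+ and Tl+ stimulus; positive B-score means potentiation of KCNQ2 with more thallium influx and brighter signal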
Target sequence (O88943 whole entry, looked up): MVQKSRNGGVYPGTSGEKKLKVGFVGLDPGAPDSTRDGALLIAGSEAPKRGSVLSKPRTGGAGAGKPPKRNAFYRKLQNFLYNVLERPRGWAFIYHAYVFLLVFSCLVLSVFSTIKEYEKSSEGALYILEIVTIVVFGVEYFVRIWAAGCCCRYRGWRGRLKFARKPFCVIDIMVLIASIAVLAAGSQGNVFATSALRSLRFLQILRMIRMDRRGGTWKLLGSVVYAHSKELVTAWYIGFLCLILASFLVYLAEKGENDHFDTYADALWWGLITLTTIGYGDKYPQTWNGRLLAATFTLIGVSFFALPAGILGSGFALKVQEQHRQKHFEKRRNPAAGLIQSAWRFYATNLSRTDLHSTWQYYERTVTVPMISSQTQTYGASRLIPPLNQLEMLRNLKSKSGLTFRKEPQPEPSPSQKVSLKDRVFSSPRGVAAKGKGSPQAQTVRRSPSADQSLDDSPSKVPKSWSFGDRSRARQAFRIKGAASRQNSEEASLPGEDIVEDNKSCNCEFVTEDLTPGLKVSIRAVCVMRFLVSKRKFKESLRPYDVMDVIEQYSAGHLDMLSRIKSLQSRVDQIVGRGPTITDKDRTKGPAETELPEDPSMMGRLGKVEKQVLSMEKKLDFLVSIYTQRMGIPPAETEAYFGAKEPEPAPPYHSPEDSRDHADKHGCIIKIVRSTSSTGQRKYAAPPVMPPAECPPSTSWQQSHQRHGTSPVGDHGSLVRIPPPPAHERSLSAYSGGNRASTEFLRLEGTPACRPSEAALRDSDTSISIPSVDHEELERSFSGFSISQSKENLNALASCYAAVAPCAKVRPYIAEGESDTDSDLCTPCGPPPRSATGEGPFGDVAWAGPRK
KCNQ2 inh: KCNQ2 (rat) channel inhibition | O88943 | CHO-K1 KCNQ2, FluxOR thallium flux, 20 min; active compounds read low | B-score at 10 µM | hit rate 1.1% among 310,000 | AID 2156;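 active = fluorescence ratio B-score at most minus 3 library SDs, with starting brightness B-score within 2 library SDs, cut at about -5.5 in these data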
* = called active by the depositor; i = inactive; . = not tested or not shown.

SMILES	KCNQ2 pot	KCNQ2 inh
O=C(Nc1nc2n(n1)C(c1ccccc1)CC(c1ccc(Cl)cc1)N2)c1ccco1 (configuration not stated)	-7.2	-7.2*
Cc1ccc2ncc(S(=O)(=O)c3ccccc3)c(N3CCCCC3C)c2c1 (configuration not stated)	-6.1	-6.1*
Cc1c(C(=O)Nc2ccc(Oc3ccccc3)cc2)sc2nc3n(c(=O)c12)CCC3	0.82	i
C=CCn1c(SCc2c(C)noc2C)nc2sc3c(c2c1=O)CCCCC3	-6.5	-6.5*
CCOC(=O)c1cnc2ccc(C)cc2c1Sc1ccc(F)cc1	-5.5	-5.5*
Cc1ccccc1-c1nc(CN2CCCC(C(=O)NCCCN3CCOCC3)C2)c(C)o1 (configuration not stated)	0.91	i
Cc1cccnc1Nc1nc(-c2ccccn2)cs1	1.9	i
O=C(Nc1ccccc1C(F)(F)F)c1ccc2nccnc2c1	0.84	i
CCOC(=O)c1ccccc1NC(=S)N1CCCCC1	.	i
Cc1ccc2c(c1)CCCN2C(=O)CSc1ccccc1	.	i
O=S(=O)(c1cccc(F)c1)N1CCc2sccc2C1c1ccc(OC(F)(F)F)cc1 (configuration not stated)	-5.9	-5.9*
COc1ccc(S(=O)(=O)N2CCN(S(=O)(=O)c3ccc4c(c3)OCCO4)CC2)cc1C	0.14	i
CC(C)OCCCn1c(=O)c2ccccc2n2c(CCC(=O)O)nnc12	1.6	i
CN(C(=O)CN(c1ccccc1)S(=O)(=O)c1ccc(F)cc1)C1CCS(=O)(=O)C1 (configuration not stated)	1.6	i
CC(CS(=O)(=O)c1ccc2c(c1)NC(=O)CS2)C(=O)NCc1ccccc1Cl (configuration not stated)	.	i
O=C(Nc1cccc(OCC(=O)N2CCOCC2)c1)c1cccc([N+](=O)[O-])c1	1.2	i
O=C(COc1ccc2ccccc2c1)Nc1ccc2c3c(cccc13)CC2	0.07	i
C=CCOC(=O)CCC(=O)Nc1cccc2ccccc12	.	i
COC(=O)C[C@H]1c2ccc(C(F)(F)F)cc2S(=O)(=O)N1Cc1ccccc1	.	i
CCCCN1C(=O)C2Cc3c([nH]c4ccccc34)CN2C1=S (configuration not stated)	-5.6	-5.6*
CC(=O)Nc1cccc(NC(=O)Nc2cccc3ccccc23)c1	.	i
CCc1ccc(NC(=O)COc2ccc3c(c2)OCO3)cc1	.	i
COc1ccc(-n2cc(C(=O)c3ccc4ccccc4c3O)cn2)cc1	1.5	i
CC1(C)CN2C(=S)N(c3ccccc3)C(c3ccccc3)N2C1 (configuration not stated)	-5.6	-5.6*
COc1ccc2[nH]c3c(c2c1)CCN1C(=O)N([C@@H](C)C(=O)NCc2ccc(F)cc2)C(=O)[C@]31C	.	i
SMILES	KCNQ2 pot	KCNQ2 inh
CCCCNC(=O)CCSc1ccc(C)cc1	.	i
O=C(COCCOCC(=O)N(c1ccccn1)C1CCCCC1)N(c1ccccn1)C1CCCCC1	0.07	i
Cc1cccc(NS(=O)(=O)c2cccc(C(=O)NCC(c3ccco3)N(C)C)c2)c1 (configuration not stated)	1.3	i
Cc1ccc(C(=O)Nc2cc(Cl)ccc2Oc2ccccc2)cc1[N+](=O)[O-]	-6.1	-6.1*
c1ccc(-n2nnnc2Sc2ncnc3sc4c(c23)CCCC4)cc1	1.9	i
Cc1ccc(SC[C@H](c2ccccc2)N2CCN(CCc3ccccc3)CCC2=O)cc1	-6.1	-6.1*
NC(=O)c1ccc(Cc2ncc(C(F)(F)F)cc2Cl)s1	.	i
CC[C@H](C)[C@@H](CNC)NC[C@@H](Cc1ccc(O)cc1)NCC(C)(C)C	0.03	i
CC(=O)SC(C[N+](=O)[O-])c1cn(C(C)=O)c2ccccc12 (configuration not stated)	-5.6	-5.6*
COc1ccc(-c2cnc3n2CCCCC3)cc1	.	i
CCCCOP(=O)(OCCCC)C(Nc1ccc(C(=O)OCC)cc1)c1ccncc1 (configuration not stated)	-5.7	-5.7*
CCCN1CCN(CCCNC(=O)C2CCN(c3nnc(-n4c(C)ccc4C)s3)CC2)CC1	1.2	i
COc1ccc2ccccc2c1C1CC(=O)N2CN(C)CSC2=C1C#N (configuration not stated)	-6.9	-6.9*
O=C(c1nc2ccc(Cl)cn2c1CNCC[C@@H]1C[C@@H]2C=C[C@H]1C2)N1CCCCCCC1	-5.8	-5.8*
Cc1ccc(OCC(=O)Nc2ccccc2N2CCCC2)c(C)c1	-5.6	-5.6*
CCn1c(C(C)NC(=O)Cc2ccccc2)nc2ccccc21 (configuration not stated)	.	i
COc1ccccc1CNCC(O)(c1ccc(Cl)cc1)c1ccc(Cl)cc1	.	i
